According to PubChem BioAssay (Tox21):
Results filed as inconclusive are left out. Active and inactive are the calls of the source. Unless noted, the call rests on the fitted dose curve.

How the values were obtained:
[1] = qHTS assay to identify small molecule agonists or antagonists of the thyroid stimulating hormone receptor (TSHR) signaling pathway - wild type cell line counter screen (AID 1259384)
Outline: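 Wild-type HEK293 cells were plated 18 h at 37 C/5% CO2, pin-dosed with compound plus Ro20-1724 medium, held 30 min at room temperature, then given cAMP-d2 and anti-cAMP-cryptate; fluorescence was read after 1 h. Fifteen concentrations, triplicate.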

[2] = target: Thyrotropin receptor (Homo sapiens) (UniProt P16473); test: qHTS assay to identify small molecule antagonists of the thyroid stimulating hormone receptor (TSHR) signaling pathway (AID 1259385); further: nearly all actives have a fitted effect of over 20% in size
Sequence of Thyrotropin receptor (Homo sapiens) (P16473 whole entry, looked up): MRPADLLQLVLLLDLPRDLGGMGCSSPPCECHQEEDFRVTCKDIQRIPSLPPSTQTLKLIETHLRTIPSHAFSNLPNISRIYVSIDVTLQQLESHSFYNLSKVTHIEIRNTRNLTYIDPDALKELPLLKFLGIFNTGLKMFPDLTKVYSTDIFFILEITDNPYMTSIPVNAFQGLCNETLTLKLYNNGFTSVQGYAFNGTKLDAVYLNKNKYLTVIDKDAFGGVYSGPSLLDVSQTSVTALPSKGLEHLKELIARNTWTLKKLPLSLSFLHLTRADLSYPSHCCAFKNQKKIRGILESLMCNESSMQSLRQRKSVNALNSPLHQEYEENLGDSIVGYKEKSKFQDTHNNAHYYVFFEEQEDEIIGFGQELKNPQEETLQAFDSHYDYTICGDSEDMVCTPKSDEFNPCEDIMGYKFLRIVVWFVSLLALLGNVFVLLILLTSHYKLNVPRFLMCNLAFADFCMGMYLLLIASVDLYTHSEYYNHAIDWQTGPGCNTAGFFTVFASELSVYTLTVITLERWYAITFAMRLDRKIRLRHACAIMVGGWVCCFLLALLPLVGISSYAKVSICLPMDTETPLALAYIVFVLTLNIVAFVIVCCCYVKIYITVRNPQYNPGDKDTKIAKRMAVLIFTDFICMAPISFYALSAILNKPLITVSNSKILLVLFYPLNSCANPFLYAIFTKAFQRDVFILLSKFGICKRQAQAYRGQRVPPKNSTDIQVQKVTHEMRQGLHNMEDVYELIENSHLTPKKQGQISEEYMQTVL
Outline: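 TSHR-HEK293 cells were plated and held 18 h at 37C/5% CO2, then given compound plus Ro20-1724 and stimulated with TSH at 1.5 ng/mL final. After 30 min at room temperature, cAMP was detected with cAMP-d2/anti-cAMP-cryptate (1 h) by fluorescence.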

[3] = qHTS assay to identify small molecule agonists of the estrogen receptor alpha (ER-alpha) signaling pathway in the presence of an antagonist - cell viability counter screen (AID 1259386; active means well fitted curve in the direction sought with a large enough effect in the repeat runs; an effect the other way counts as inactive or inconclusive;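 further: series mostly up to about 92 µM; cells exposed to compounds for 22 h at 37 °C before the viability read; nearly all actives have a fitted effect of over 30% in size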)
Outline: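 Read-out: CellTiter-Fluor fluorescence after 1hr reagent incubation, measured in the same wells as the luciferase readout. VM7Luc4E2 cells were exposed to 15 compound concentrations with 10.0nM ICI-182,780 for 22hr at 37C.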

[4] = target: Progesterone receptor (Homo sapiens) (UniProt P06401); test: qHTS assay to identify small molecule agonists of the progesterone receptor (PR) signaling pathway (AID 1346784); further: nearly all actives have a fitted effect of over 30% in size
Sequence of Progesterone receptor (Homo sapiens) (P06401 whole entry, looked up): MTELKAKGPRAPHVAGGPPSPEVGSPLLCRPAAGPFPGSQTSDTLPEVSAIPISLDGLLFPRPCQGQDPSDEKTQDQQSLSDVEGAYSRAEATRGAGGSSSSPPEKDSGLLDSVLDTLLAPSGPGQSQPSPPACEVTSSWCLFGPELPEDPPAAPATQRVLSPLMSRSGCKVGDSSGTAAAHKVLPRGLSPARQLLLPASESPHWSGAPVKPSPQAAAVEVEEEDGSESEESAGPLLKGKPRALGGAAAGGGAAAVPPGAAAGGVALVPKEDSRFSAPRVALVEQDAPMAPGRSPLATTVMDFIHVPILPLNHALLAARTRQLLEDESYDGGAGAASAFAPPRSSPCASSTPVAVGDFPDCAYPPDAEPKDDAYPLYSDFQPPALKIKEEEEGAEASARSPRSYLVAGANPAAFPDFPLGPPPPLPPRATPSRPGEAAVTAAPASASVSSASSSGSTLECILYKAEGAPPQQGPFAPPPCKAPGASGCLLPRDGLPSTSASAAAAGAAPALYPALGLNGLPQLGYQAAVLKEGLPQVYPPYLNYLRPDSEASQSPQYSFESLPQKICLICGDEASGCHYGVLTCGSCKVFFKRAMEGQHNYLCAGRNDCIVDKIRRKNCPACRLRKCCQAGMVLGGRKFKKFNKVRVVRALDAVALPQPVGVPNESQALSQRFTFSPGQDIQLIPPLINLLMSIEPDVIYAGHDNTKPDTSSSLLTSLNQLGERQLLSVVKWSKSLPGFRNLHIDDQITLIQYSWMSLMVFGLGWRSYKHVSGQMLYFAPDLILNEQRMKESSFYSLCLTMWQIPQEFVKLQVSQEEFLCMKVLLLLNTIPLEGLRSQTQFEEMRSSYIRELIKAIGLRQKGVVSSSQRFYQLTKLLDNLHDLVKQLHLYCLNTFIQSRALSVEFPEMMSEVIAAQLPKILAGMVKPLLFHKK
Outline: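 Seed PR-UAS-bla HEK 293T cells (2% charcoal-stripped FBS), incubate 6 hr at 37C; add compounds in DMSO, 16 hr at 37C; add LiveBLAzer B/G substrate, 2 hr RT; read fluorescence intensity.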

[5] = target: Progesterone receptor (Homo sapiens) (UniProt P06401); test: qHTS assay to identify small molecule antagonists of the progesterone receptor (PR) signaling pathway (AID 1346795; active means well fitted inhibition curve with a large enough effect in the signal ratio in the repeat runs, not every such curve was filed as active; the % refers to the signal ratio)
Outline: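 Screening used a GripTite HEK293T line with PR-responsive UAS-beta-lactamase. Cells were challenged with compound in the presence of 1 nM R5020 final for 16 hr at 37C; B/G FRET substrate, 2 hr room temperature, fluorescence.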

[6] = qHTS assay to identify small molecule antagonists of the progesterone receptor (PR) signaling pathway - cell viability counter screen (AID 1346798; active means well fitted curve in the direction sought with a large enough effect in the repeat runs; an effect the other way counts as inactive or inconclusive; further: series mostly up to about 92 µM; nearly all actives have a fitted effect of over 50% in size)
Outline: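 Measures cytotoxicity in parallel with the PR antagonist reporter read: HEK293T PR-UAS-bla cells get compound and R5020 for 16 hr, and remaining viable cells are quantified by CellTiter-Glo luminescence.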

[7] = qHTS assay to identify small molecule agonists of the progesterone receptor (PR) signaling pathway - cell viability counter screen (AID 1346799); further: nearly all actives have a fitted effect of over 45% in size
Outline: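 Using the same plates as the PR reporter screen, HEK293T PR-UAS-bla cells received compounds for 16 hr at 37C and were then lysed with CellTiter-Glo; luminescence was read 30 min later at room temperature.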

[8] = qHTS assay to identify small molecule antagonists of the TGF-beta/Smad signaling pathway - cell viability counter screen (AID 1346824; active means well fitted curve in the direction sought with a large enough effect in the repeat runs; an effect the other way counts as inactive or inconclusive; further: nearly all actives have a fitted effect of over 50% in size)
Outline: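 SBE-bla HEK 293T cells were plated overnight at 37 C, then given compounds in DMSO plus TGF-beta1 (added as 0.25 ng/mL solution) for 5 hr. After the bla read, CellTiter-Glo was added to the same wells and luminescence read after 30 min at room temperature.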

[9] = qHTS assay to identify small molecule agonists of the TGF-beta/Smad signaling pathway - cell viability counter screen (AID 1346829; active means well fitted curve in the direction sought with a large enough effect in the repeat runs; an effect the other way counts as inactive or inconclusive; further: top concentration of the series differs between compounds; nearly all actives have a fitted effect of over 45% in size)
Outline: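 Here the cytotoxicity of library compounds is measured in SBE-bla HEK 293T cells treated for 5 hr, using CellTiter-Glo added to wells already read for the beta-lactamase reporter.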

[10] = target: Estrogen receptor (Homo sapiens) (UniProt P03372); test: qHTS assay to identify small molecule agonists of the estrogen receptor alpha (ER-alpha) signaling pathway in the presence of an antagonist (AID 1259383); further: top concentration of the series differs between compounds; nearly all actives have a fitted effect of over 15% in size
Sequence of Estrogen receptor (Homo sapiens) (P03372 whole entry, looked up): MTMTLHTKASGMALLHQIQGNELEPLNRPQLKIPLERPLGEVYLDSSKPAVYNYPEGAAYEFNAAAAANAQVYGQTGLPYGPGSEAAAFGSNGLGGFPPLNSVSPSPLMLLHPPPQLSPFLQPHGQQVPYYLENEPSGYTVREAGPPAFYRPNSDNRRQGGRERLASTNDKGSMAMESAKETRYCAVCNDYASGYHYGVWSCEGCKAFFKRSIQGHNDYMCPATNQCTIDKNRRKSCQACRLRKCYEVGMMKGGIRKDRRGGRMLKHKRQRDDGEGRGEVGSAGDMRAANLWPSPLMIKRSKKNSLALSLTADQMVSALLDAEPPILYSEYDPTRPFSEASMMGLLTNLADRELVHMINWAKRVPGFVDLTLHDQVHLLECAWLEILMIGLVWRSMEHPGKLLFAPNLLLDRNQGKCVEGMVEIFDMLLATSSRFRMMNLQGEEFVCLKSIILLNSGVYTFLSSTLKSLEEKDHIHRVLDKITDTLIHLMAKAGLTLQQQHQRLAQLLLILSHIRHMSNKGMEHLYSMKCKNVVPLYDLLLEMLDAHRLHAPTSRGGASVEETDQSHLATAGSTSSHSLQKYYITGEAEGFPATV
Outline: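 Luciferase luminescence (ONE-Glo, 30min at room temperature) measured in VM7Luc4E2 cells after 22hr compound exposure at 15 concentrations, with 10.0nM ICI-182,780 final present; cells express endogenous ER-alpha and carry four EREs upstream of luciferase.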
On the % scale 0 is the no-effect control and ±100 the full control effect.

CNCCc1ccccn1
inactive: outcome [1] | outcome [2] | outcome [3] | Potency [4] | Potency [5] | outcome [6] | Potency [7] | outcome [8] | outcome [9]

CCCC[O][Al]([O]CCCC)[O]CCCC
inactive: outcome [1] | outcome [2] | outcome [3] | Potency [4] | Potency [5] | outcome [6] | Potency [7] | outcome [8] | outcome [9]

CC(C)c1cc(C(C)C)cc(C(C)C)c1
inactive: Potency [10] | Potency [4] | Potency [5] | outcome [6] | Potency [7] | outcome [8] | outcome [9]

CCCCCCC(=O)c1ccccc1
inactive: outcome [1] | outcome [2] | outcome [3] | Potency [4] | Potency [5] | outcome [6] | Potency [7] | outcome [9]

CC(C)(C)NCC(O)COc1cccc2c1CCC(=O)N2 (stereo not drawn)
inactive: outcome [1] | outcome [2] | outcome [3] | Potency [4] | Potency [5] | outcome [6] | Potency [7] | outcome [8]

CCc1ncc(C)[nH]1
inactive: outcome [1] | outcome [2] | outcome [3] | Potency [4] | Potency [5] | outcome [6] | Potency [7] | outcome [8]

O=C1CCCc2c(O)cccc21
inactive: Potency [10] | Potency [4] | Potency [5] | outcome [6] | Potency [7] | outcome [8] | outcome [9]

CCCCCCCCOCCC#N
inactive: outcome [1] | outcome [2] | outcome [3] | Potency [4] | Potency [5] | outcome [6] | Potency [7] | outcome [8] | outcome [9]

O=S(=O)(O)c1ccc(Cl)cc1
inactive: Potency [10] | Potency [4] | Potency [5] | outcome [6] | Potency [7] | outcome [8] | outcome [9]

NC(=O)CC[C@@H](N)C(=O)O
inactive: outcome [1] | outcome [2] | outcome [3] | Potency [4] | Potency [5] | outcome [6] | Potency [7] | outcome [9]

COc1cc2nc(N3CCN(C(=O)C4CCCO4)CC3)nc(N)c2cc1OC (stereo not drawn)
inactive: Potency [10] | outcome [3] | outcome [6] | Potency [7] | outcome [9]

NC[C@H]1O[C@H](O[C@H]2[C@H](O)[C@@H](O[C@H]3O[C@H](CO)[C@@H](O)[C@H](N)[C@H]3O)[C@H](N)C[C@@H]2N)[C@H](N)[C@@H](O)[C@@H]1O
inactive: cAMP activity change [1] 2.25% [at 18.9 µM] | activity change, negative = inhibition [2] 4.59% [at 19 µM] | activity change, negative = cytotoxicity [3] 10% [at 19 µM] | activation [4] -1.56% [at 19 µM] | activity change, negative = inhibition [5] 11.8% [at 18.9 µM] | activity change, negative = cytotoxicity [7] 1.42% [at 19 µM] | viability change, negative = cytotoxic [8] 6.71% [at 15.8 µM]

C=C(C)C(=O)OCCCC
inactive: outcome [1] | outcome [2] | outcome [3] | Potency [4] | Potency [5] | outcome [6] | Potency [7] | outcome [8] | outcome [9]

CCOC(=O)COc1ccc2c(C)c(CCN(CC)CC)c(=O)oc2c1Cl
inactive: Potency [10] | Potency [4] | Potency [5] | Potency [7] | outcome [8]

CCOc1ccccc1OCCN[C@H](C)Cc1ccc(OC)c(S(N)(=O)=O)c1
inactive: outcome [1] | outcome [2] | outcome [3] | Potency [4] | Potency [5] | outcome [6] | Potency [7] | outcome [9]

CCCOc1ccc(C(=O)OCCN(CC)CC)cc1N
inactive: outcome [1] | outcome [2] | outcome [3] | Potency [4] | Potency [5] | outcome [6] | outcome [8] | outcome [9]

C=CCN1CCc2nc(N)sc2CC1
inactive: outcome [1] | outcome [2] | outcome [3] | Potency [4] | Potency [5] | outcome [6] | outcome [8]

O=S(=O)(O)c1cc(I)c(O)c2ncccc12
inactive: outcome [1] | outcome [2] | outcome [3] | Potency [4] | Potency [5] | outcome [6] | Potency [7] | outcome [8] | outcome [9]

CCN(CC)CC(=O)Oc1ccc(NC(C)=O)cc1
inactive: outcome [1] | outcome [2] | Potency [4] | Potency [5] | outcome [6] | Potency [7] | outcome [8] | outcome [9]

O=c1[nH]c(=O)c2cn[nH]c2[nH]1
inactive: outcome [3] | Potency [4] | Potency [5] | outcome [6] | Potency [7] | outcome [8] | outcome [9]

CCOCCOCCOC(C)=O
inactive: outcome [1] | outcome [2] | Potency [4] | Potency [5] | Potency [7] | outcome [8]

CC(=O)c1c(C)cc(C(C)(C)C)cc1C
inactive: Potency [4] | Potency [5] | Potency [7] | outcome [8] | outcome [9]

CC1(C)C(=O)C(C)(C)C1=O
inactive: outcome [3] | Potency [4] | Potency [5] | outcome [6] | Potency [7] | outcome [9]

O=C(O)P(=O)(O)O
inactive: outcome [1] | outcome [2] | Potency [4] | Potency [5] | outcome [6] | outcome [8]

C=CC(=O)OCCOCCOCC
inactive: outcome [3] | Potency [4] | outcome [6] | Potency [7] | outcome [8] | outcome [9]

CC1(C)CC(N)CC(C)(C)N1
inactive: outcome [1] | outcome [2] | Potency [4] | Potency [5] | outcome [6] | Potency [7] | outcome [8] | outcome [9]

CCCC(C)C(O)CC (stereo not drawn)
inactive: outcome [1] | outcome [2] | outcome [3] | Potency [4] | Potency [5] | Potency [7] | outcome [8] | outcome [9]
